Test results reported in the supplement of paper PMC12632987.

T1: USP38, Q8NB14
T1 chain: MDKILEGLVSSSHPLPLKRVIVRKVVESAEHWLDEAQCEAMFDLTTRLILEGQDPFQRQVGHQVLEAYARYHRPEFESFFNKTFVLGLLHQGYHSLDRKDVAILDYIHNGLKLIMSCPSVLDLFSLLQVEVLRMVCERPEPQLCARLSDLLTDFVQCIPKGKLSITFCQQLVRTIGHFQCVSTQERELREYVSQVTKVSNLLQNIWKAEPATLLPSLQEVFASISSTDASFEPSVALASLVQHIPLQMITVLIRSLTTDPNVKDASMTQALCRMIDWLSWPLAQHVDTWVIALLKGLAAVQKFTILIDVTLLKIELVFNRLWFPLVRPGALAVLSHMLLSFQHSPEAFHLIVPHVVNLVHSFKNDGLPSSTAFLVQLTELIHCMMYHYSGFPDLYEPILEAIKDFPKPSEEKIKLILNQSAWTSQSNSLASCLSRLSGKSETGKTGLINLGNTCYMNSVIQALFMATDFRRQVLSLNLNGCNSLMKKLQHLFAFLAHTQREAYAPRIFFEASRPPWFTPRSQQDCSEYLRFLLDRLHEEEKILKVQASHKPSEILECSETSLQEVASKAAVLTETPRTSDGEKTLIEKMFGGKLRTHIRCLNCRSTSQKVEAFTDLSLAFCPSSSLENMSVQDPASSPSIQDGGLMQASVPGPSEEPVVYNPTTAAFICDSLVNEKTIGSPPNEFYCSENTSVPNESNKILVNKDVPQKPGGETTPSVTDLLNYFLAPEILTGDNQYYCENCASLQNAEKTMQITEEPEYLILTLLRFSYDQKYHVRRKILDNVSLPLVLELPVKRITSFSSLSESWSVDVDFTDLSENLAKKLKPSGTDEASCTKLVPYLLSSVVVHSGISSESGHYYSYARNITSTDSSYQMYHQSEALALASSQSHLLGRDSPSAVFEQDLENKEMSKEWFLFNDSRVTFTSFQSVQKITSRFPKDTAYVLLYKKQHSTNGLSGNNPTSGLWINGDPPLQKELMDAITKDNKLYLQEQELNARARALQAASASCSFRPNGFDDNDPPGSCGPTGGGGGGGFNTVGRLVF

B1: usp_38_diff_out_18_30_436 (protein)
chain: SAEDEETERYIREALRKATAESLRELAERLERRLPDSPEAREIVALVREAARLLEEGTPEALAQAAALLRRALALLEADPRATDRELTALRGLLVVVEEL
B2: usp_38_diff_out_1_101_9 (protein)
chain: MEAELAAAKAAFDAAAAALLKAAEDALAKIKAEGTPEQAAEMERHLAAIKSFIADSRKTLEEIAEQDKEAAIEFANAATTVLNILTAEVKEETARLLAKA
B3: usp_38_diff_out_1_147_15 (protein)
chain: SPADEADAEAEAEARERLREFARESLDELEANRDRLSLDRRVTQAGGLFTIAVELGDRELLLRVAALLLEDPEALAAVRARLSPEERAALEAAVAEVRAA
B4: usp_38_diff_out_18_30_435 (protein)
chain: EEEDEETQKFIDEELRKILAESTEELAREVRRRLPDSPEAREIAELLEEASRLIKEGTPEALKKALEKLERALELLKKNPQAPDRLLTATAGMIEVLKEL
B5: usp_38_diff_out_1_153_22 (protein)
chain: MKEEELEKKVEEIKKKAKELLKEAKKLLESGKATREEVDKLADELGKLAVELRELRSEAAEDEEVYKKLKEKFKEAEKALNEAVDALNEAARRVFLKEAE
B6: usp_38_diff_out_1_153_20 (protein)
chain: SRLEELRKELEEILEEAKRLRDEIERLIAEGRMTRELVDRYADRLGELAARFREIRAELADDPEAYKELRPLLKETQAALDAAVDALERAGRLVFLREAE
B7: usp_38_diff_out_1_153_21 (protein)
chain: SELEELKKELEEILEEAKKLKEEIEKLIKEGKMTLEKVDKLADELGRLSKRFREIRSKAAENPEYYEKLKELFKETEEELNKAVDALNEAGRLVFLKEAE
B8: usp_38_diff_out_1_153_25 (protein)
chain: SELEELKKKVEEIKKEAEKLKKEAEELIKSGEATREKVEELADKLGKLSVELREIRSKAAESGEYYKELKPLFKEAEEALNEAVDALEKAAREVFLKEAE
B9: usp_38_diff_out_18_31_440 (protein)
chain: SLRERAERVREELERAAERMKRLAEELKEAIKAGDRERAERLMEEMDREMERLGRAYLELRDLAREDPSLRPLLKEAERRANEAVDAYTEAATAYHLFKA
B10: usp_38_diff_out_1_153_16 (protein)
chain: SELEKMKEELEKILEEAKKLKEEIEKLIKEGKMTREKVDKYADELAELAKRFRELRSKAAENPEYYKELKELFKETLKALNEAVDALTKAAEQVFLKEAE
B11: usp_38_diff_out_1_101_8 (protein)
chain: LEEELEKALKEFNETIEKAMEAWKEIAKIYKELGNEEKAEKAERQLAALESYKKEHTKFIEELKKEDLESALELAKLSLKNAKSILKEAEERLKKAKALK
B12: usp_38_diff_out_18_31_441 (protein)
chain: SLRERGREVAERAREAIRRLRELAERLLEAIKEGKREEAEELAKEMDEELVELGRAYQELRDLAREDPSLRPLLKEVEEEANEAIDLYNKAMEELFLFKS
B13: usp_38_diff_out_18_28_432 (protein)
chain: EEEEIKKLIEEAEKKMDELIDEYVKISTEGFLKINESDKGEELLEAINELADEVGKAAKAVNEMRKNRNDKEKVEEYLKKFEEAYKKAKEKIEEIKKLIE
B14: usp_38_diff_out_18_28_433 (protein)
chain: SLEANRALIAKYEAEADALIDEATKAATEGFLKYHENPDDEKLLEAINKLMDAVGKAAAAVRRMREHIHDPEAVAKYAKEFEKAKKEAEEKLKELKKLIK
B15: usp_38_diff_out_1_101_12 (protein)
chain: LEAELAKAREAFRAAVAEVEAVLEEAEALAKAAGDAARAARWARQLAAVRAWRADLERTLEEIAAQDLESALELAKAALENAKTLLAEAKAELAAYKAKL
B16: usp_38_diff_out_1_153_23 (protein)
chain: MKEEELRKRLEEIKKKAEELKKEAEALLKSGNATREKVDALADKLGALAVELRELKALAAQDPEVYKALKPLFKETEKALNEAVDALNEAARQVFLKEAE
B17: usp_38_diff_out_1_153_19 (protein)
chain: SELEELKKELEKIKEEAKKLKEEIEKLIKEGKMTREKVDEYADKLGELAKRFREIRSKLAQNPEAYKELKELLKETEKELNEAVDALNEAGRLVFLKEAE
B18: usp_38_diff_out_1_101_6 (protein)
chain: IEKELKKALEEFNKTLDETIKVYEEIEKLYKEMGNEEKAERAQRQRDALETYRKDTTAFIEELYKEDPESALELAKLALENAKTILKEAEKELKEVKAEK
B19: usp_38_diff_out_1_153_24 (protein)
chain: VKLEELKKRVEEITKRAKELKKEAEELLKSGNATREEVDRLADELGRLAVELRELRSIAAEDEEVYKALKPLFKEANEALDEAVDALNEAGRRVFLKEAE
B20: usp_38_diff_out_18_30_434 (protein)
chain: EEEDEETEEYIRNKLLEFTAESTRDLAERVRRRLPDSPRAREIARLLEEASELLKKRTPEALEEAARLLERALELAEADPRATDRLLTSLRGLLTVVKEL
B21: usp_38_diff_out_1_101_11 (protein)
chain: LEAELAAARAEFDAAAADLLAAARAALAEVKALGDAAAAARFARYLAAYESFIADTRRTADEIAEQDKESAIEFLKAATENLRTLKEEVEAELARIKAKL
B22: usp_38_diff_out_1_147_13 (protein)
chain: SAADEADREAEAEAREKLRRFAWESLEELEKNRDKLSLDRLTIGAGGLLVVALELGDEELLLRVAALLLEDPEVLARVRARLSPEERARLEAAVARVRAA
B23: usp_38_diff_out_1_101_4 (protein)
chain: MEERLEKAKKEIEEALEEIIKIYEETAKAAKAAGDEALAERWKRFAEAMRTYRESLERTLEELREQDLESALAFAEAALEVTKSLLKEAKEEAEKAKKAL
B24: usp_38_diff_out_1_147_14 (protein)
chain: SAADEADAAAQAEIDERLRRFARESLDDFEANRDRYSPDRATVALGGLITTAIELGDRELLLRAAALLLKDPAVRAAVLARLDPAARAAFEEAEAEVRAA
B25: usp_38_diff_out_1_153_17 (protein)
chain: SRLEELKKRLEEILEEAKRLKEEIERLIAEGTMTREKVDEYADRLGKLAVEFREIRAEAAEDPEIYKELKELFKETEKALNEAVDALERAGRLVFLREAE
B26: usp_38_diff_out_18_28_431 (protein)
chain: AEAAIQAKIDAAEKEMDALIDEYVKVATEGFLALDESDKGEELEAAINELADAVGAAAAAVNEMRRNRDDPAAVDAQLAKFNAAKKKAKEKIKEIKKLLK
B27: usp_38_diff_out_1_101_7 (protein)
chain: LEEELKKALEEFNETIDKAIKVYEEIAKLYKKMGKEEKAEKAERQRKALETWREDSTAFIEELAKEDLESALELAKLALENAKTILKEAEEELKKVKAEE
B28: usp_38_diff_out_1_153_27 (protein)
chain: SELEELKKKIEEITKEAEKLKKEAEKLIKDGTATREKVDELADKLGKLAVELREIRSKAAESGEYYKKLKPLFKKAEKALNEAVDALNKAATLVFEKEAE
B29: usp_38_diff_out_18_31_437 (protein)
chain: SLREEAERVAEEARRLAEELKEKSKELKEAIKKGDKEKAEKLMEEMERLKEELGRAYLRLRDLAREDPSNRPLLKEVTKEANEAVDEYTEAEEAYFLFKA
B30: usp_38_diff_out_1_153_18 (protein)
chain: SRLDELRARLERILAEARELKAEIKALIEAGTMTREKVEEYADRLAALAAEFREIRAEAAEDPAAYAALRPLFRETQAALDEAVDALEEAGRLVFEREAE
B31: usp_38_diff_out_18_31_442 (protein)
chain: SVVEEAKRVAKEALEAIEKLKKTIDELKKAIGKDPKKAEELLKKARELLKKFSELYLRLRDLRRQAPEQIRPLLEELEKKADEAIDKYEEAETAYFLAKA
B32: usp_38_diff_out_1_153_26 (protein)
chain: SELEKLEKEIKKITEEAKKLKEEAEKLIEDGTATREKVDELADRLGKLAVELREIRSKAAESGDYYKKLKPLFEEAEKALNEAVDALNKAGTLVFEKEAE

Molecular target: T1, USP38, Q8NB14
Assay: median log2 fold change of GCK-ALFA target abundance (FLAG IP / Myc IP barcode read proportion) (log2 ratio); each designed protein is fused to an ALFA-tag nanobody in HEK293 cells to bring the named protein to FLAG-tagged glucokinase (GCK); Myc marks an untargeted standard; higher = target protein stabilised (more abundant)
Conditions: target protein: 3xFLAG-MCP-GCK-ALFA reporter; HEK293 landing pad (RPLP)
Method in brief: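 Sequencing of reverse-transcribed, amplified circular RNA barcodes from anti-FLAG and anti-Myc immunoprecipitates provided the readout for an ALFA-nanobody-fused binder library recombined into HEK293 landing-pad cells. Those cells were induced with 2 μg mL^−1 doxycycline, transfected with a plasmid expressing a FLAG-tagged target and a Myc-tagged standard, and lysed after 48 h. Target abundance is the per-binder median log2 ratio of FLAG to Myc barcode read proportions. Only barcodes at a proportion of ≥10^−7 in both replicates and binders with ≥3 barcodes per replicate were kept, with a 10^−6 pseudocount added before the two replicates were pooled.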

| Binder | median log2 fold change |
| --- | --- |
| B1 | 0.0576 |
| B2 | -0.957 |
| B3 | 0.0346 |
| B4 | 0.231 |
| B5 | 0.146 |
| B6 | -0.0906 |
| B7 | 0.358 |
| B8 | -0.027 |
| B9 | -0.671 |
| B10 | -0.51 |
| B11 | 0.118 |
| B12 | -0.642 |
| B13 | -0.257 |
| B14 | 0.116 |
| B15 | -0.00433 |
| B16 | 0.0874 |

| Binder | median log2 fold change |
| --- | --- |
| B17 | -0.00147 |
| B18 | -0.129 |
| B19 | 0.085 |
| B20 | -0.134 |
| B21 | -0.315 |
| B22 | -1.17 |
| B23 | -0.644 |
| B24 | 0.247 |
| B25 | -0.168 |
| B26 | -0.437 |
| B27 | -0.366 |
| B28 | 0.0209 |
| B29 | -1.39 |
| B30 | 0.0475 |
| B31 | -0.788 |
| B32 | 0.457 |
